Results: PubChem BioAssay (Tox21)
Results filed as inconclusive are left out. Calls of active or inactive are those of the source. Unless noted, calls follow the shape of the dose curve; as a rule, active = well fitted curve in the direction sought with a large enough effect in the repeat runs; inconclusive = weak or mixed curves; inactive = no such curve, though single readings can be large; an effect the other way counts as inactive or inconclusive.

What was measured:
[1] = target: Retinoic acid receptor RXR-alpha (Homo sapiens) (UniProt P19793); assay: qHTS assay to identify small molecule agonists of the RXR signaling pathway (AID 1159527; calls by dose curve; also: nearly all actives have a fitted effect of over 35% in size; also: potency is read from the fitted curve at half-maximal effect)
How it was run: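 16 hr incubation of compound-treated RXR-alpha-UAS-bla HEK 293T cells (2% charcoal-stripped FBS, 37 C) preceded a 2 hr room-temperature LiveBLAzer FRET substrate step and blue/green fluorescence measurement.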

[2] = qHTS assay to identify small molecule agonists of the RXR signaling pathway - cell viability counter screen (AID 1159529); also: nearly all actives have a fitted effect of over 50% in size; also: potency is read from the fitted curve at half-maximal effect
How it was run: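 In this parallel viability measure, GeneBLAzer RXR-alpha HEK 293T cells (2% charcoal-stripped FBS) were given a 5 hr preincubation, treated with compounds 16 hr at 37 C, and read by CellTiter-Glo luminescence.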

[3] = target: Luciferin 4-monooxygenase (Photinus pyralis) (UniProt P08659); assay: qHTS assay to identify small molecule inhibitors of firefly luciferase (AID 1224835); also: series mostly up to about 120 µM; nearly all actives have a fitted effect of over 25% in size
How it was run: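 Biochemical qHTS: compounds run as interplate titrations against purified firefly enzyme, with D-luciferin and ATP each at its KM concentration. Light output recorded by CCD imaging.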

[4] = target: Nuclear receptor subfamily 1 group I member 3 (Homo sapiens) (UniProt Q14994); assay: qHTS assay to identify small molecule antagonists of the constitutive androstane receptor (CAR) signaling pathway (AID 1224838);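 also: HepG2 cells stably expressing hCAR with CYP2B6 luciferase reporter stimulated by CITCO; nearly all actives have a fitted effect of over 40% in size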
How it was run: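 Antagonism measured as luciferase signal (ONE-Glo, 30 min, room temperature) in CAR-stimulated cells: HepG2-CYP2B6-hCAR double-stable line exposed 24 hr at 37 C to compound in a 15-point series plus 50 nM CITCO.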

[5] = target: Nuclear receptor subfamily 1 group I member 3 (Homo sapiens) (UniProt Q14994); assay: qHTS assay to identify small molecule agonists of the constitutive androstane receptor (CAR) signaling pathway (AID 1224839); also: nearly all actives have a fitted effect of over 15% in size; also: potency is read from the fitted curve at half-maximal effect
How it was run: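 Double-stable HepG2 cells (hCAR, CYP2B6-2.2kb) seeded 4 h before compound addition. Exposure 24 h with 0.75 uM PK11195 final. Luciferase detected by ONE-Glo.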

[6] = qHTS assay to identify small molecule antagonists of the estrogen related receptor signaling pathway with the pleiotropic PPARgamma coactivator (PGC) from Tox21 10K library - cell viability counter screen (AID 1224840; active = well fitted cell-killing curve with a large enough effect in the repeat runs, not every such curve was filed as active; also: nearly all actives have a fitted effect of over 40% in size; also: potency is read from the fitted curve at half-maximal effect)
How it was run: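 Counter-screen for cytotoxicity: after 17.5 h compound exposure at 37 C, CellTiter-Fluor reagent added to PGC/ERR cells for 30 min and fluorescence read. Cells were seeded at 2,000 per well 6 h before dosing.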

[7] = qHTS assay to identify small molecule antagonists of the retinoic acid receptor (RAR) signaling pathway (AID 1159552; also: nearly all actives have a fitted effect of over 50% in size)
How it was run: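 C3RL4 RARE-luc cells, overnight plating; retinol 1 uM final added right after compound; 6 hr 37 C; luciferase read at 30 min RT.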

[8] = qHTS assay to identify small molecule agonists of the retinoic acid receptor (RAR) signaling pathway (AID 1159553)
How it was run: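 Luminescence was measured 30 min after luciferase reagent addition at room temperature. Before that, C3RL4 reporter cells (1,000 per well, plated overnight) were treated with compound for 6 hr at 37 C and 5% CO2.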

[9] = qHTS assay to identify small molecule antagonists of the estrogen related receptor (ERR) signaling pathway from Tox21 library - cell viability counter screen (AID 1224834); also: nearly all actives have a fitted effect of over 30% in size; also: potency is read from the fitted curve at half-maximal effect
How it was run: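 CellTiter-Fluor fluorescence, read after 30 min at 37 C, measures viability of ERR cells. Cells plated at 2,000/well and incubated 6 h before pin-tool compound addition, then exposed 17.5 hours at 37 C.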

[10] = qHTS assay to identify small molecule antagonists of the constitutive androstane receptor (CAR) signaling pathway - cell viability counter screen (AID 1224837); also: nearly all actives have a fitted effect of over 45% in size; also: potency is read from the fitted curve at half-maximal effect
How it was run: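 Cytotoxicity counter-screen: CellTiter-Fluor fluorescence after 23 h compound exposure (15-point qHTS) in double-stable HepG2-CYP2B6-hCAR cells, with 50 nM CITCO added.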

[11] = qHTS assay to identify small molecule antagonists of the estrogen related receptor signaling pathway with the pleiotropic PPARgamma coactivator (PGC) from Tox21 10K library (AID 1224841; call rule not given here; also: actives are mostly falling curves and most rising ones were filed inactive; nearly all actives have a fitted effect of over 50% in size; also: potency is read from the fitted curve at half-maximal effect)
How it was run: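 Luminescence (One-Glo, 30 min at room temperature) after 18 h compound treatment at 37 C of PGC/ERR reporter cells plated at 2,000 cells/well and settled 6 h beforehand.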

[12] = qHTS assay to identify small molecule agonists of the estrogen related receptor signaling pathway with the pleiotropic PPARgamma coactivator (PGC) from Tox21 10K library (AID 1224842); also: nearly all actives have a fitted effect of over 15% in size
How it was run: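 PGC/ERR reporter cell line, 2,000 cells per well, incubated 6 h at 37 C before 23 nL compound in DMSO was added. After 18 h at 37 C, One-Glo luminescence read following 30 min at room temperature.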

[13] = qHTS assay to identify small molecule agonists of the constitutive androstane receptor (CAR) signaling pathway - cell viability counter screen (AID 1224836); also: series mostly up to about 92 µM; nearly all actives have a fitted effect of over 45% in size
How it was run: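 Using CellTiter-Fluor, viability of HepG2 cells harbouring hCAR and CYP2B6-2.2kb was measured following 23 h incubation with a 15-concentration compound series plus PK11195 (0.75 uM final).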

[14] = qHTS assay to identify small molecule antagonists of the retinoid acid receptor (RAR) signaling pathway - cell viability counter screen (AID 1159551); also: nearly all actives have a fitted effect of over 35% in size
How it was run: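 Cytotoxicity counter screen: ATP content quantified by CellTiter-Glo luminescence in C3RL4 cells treated 6 hr at 37 C with compound and retinol (1 uM final). Cells plated at 1,000/well and cultured overnight before dosing.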

[15] = qHTS assay to identify small molecule antagonists of the estrogen related receptor (ERR) signaling pathway - cell viability counter screen (AID 1224818);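 also: series mostly up to about 46 µM; viability measured after 17.5 h of compound exposure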
How it was run: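 Cytotoxicity counter screen: fluorescence from CellTiter-Fluor, added after 17.5 h compound exposure at 37 C and read 30 min later. ERR cell line seeded at 2,000 cells/well, preincubated 6 h before dosing.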

[16] = qHTS assay to identify small molecule agonists of the estrogen related receptor (ERR) signaling pathway (AID 1224820)
How it was run: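 Luminescence readout (One-Glo, 30 min RT) from NTP-supplied ERR cell line exposed to compounds for 18 h at 37 C. Cells seeded 2,000 per well and pre-incubated 6 h before pin-tool compound transfer.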

[17] = tested on: estrogen-related receptor alpha (ERRalpha) with PGC-1alpha coactivator, human; assay: qHTS assay to identify small molecule antagonists of the estrogen related receptor signaling pathway with the pleiotropic PPARgamma coactivator (PGC) (AID 1224821; calls by dose curve;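 also: series mostly up to about 46 µM; lower luminescence signal means antagonism of PGC/ERR signalling; nearly all actives have a fitted effect of over 50% in size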)
How it was run: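 PGC/ERR reporter cells; 6 h pre-incubation 37 C/5% CO2; pin-tool compound in DMSO, 18 h 37 C; One-Glo added, 30 min RT; luminescence read. qHTS antagonist mode.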

[18] = qHTS assay to identify small molecule antagonists of the estrogen related receptor signaling pathway with the pleiotropic PPARgamma coactivator (PGC) cell viability counter screen (AID 1224822; also: series mostly up to about 46 µM)
How it was run: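 Viability counter-screen read by fluorescence intensity after 30 min with CellTiter-Fluor at 37 C; PGC/ERR reporter cells were exposed to compounds for 17.5 h at 37 C following a 6 h preincubation.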

[19] = qHTS assay to identify small molecule agonists of the estrogen related receptor signaling pathway with the pleiotropic PPARgamma coactivator (PGC) (AID 1224823)
How it was run: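 Luminescence readout (One-Glo, 30 min RT) from PGC/ERR cell line treated 18 h at 37 C with pin-tool-delivered DMSO compound solutions; cells plated 6 h before dosing. Quantitative HTS format.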

[20] = qHTS assay to identify small molecule antagonists of the estrogen related receptor (ERR) signaling pathway (AID 1224819)
How it was run: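 LOPAC library screened for antagonism as reduced One-Glo luminescence in ERR reporter cells (2,000/well). Compounds were added after 6 h pre-incubation and left 18 h at 37C; reading followed a 30 min room-temperature reagent step.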

Measured: Potency

Sequence of Retinoic acid receptor RXR-alpha (Homo sapiens) (P19793 whole entry, looked up): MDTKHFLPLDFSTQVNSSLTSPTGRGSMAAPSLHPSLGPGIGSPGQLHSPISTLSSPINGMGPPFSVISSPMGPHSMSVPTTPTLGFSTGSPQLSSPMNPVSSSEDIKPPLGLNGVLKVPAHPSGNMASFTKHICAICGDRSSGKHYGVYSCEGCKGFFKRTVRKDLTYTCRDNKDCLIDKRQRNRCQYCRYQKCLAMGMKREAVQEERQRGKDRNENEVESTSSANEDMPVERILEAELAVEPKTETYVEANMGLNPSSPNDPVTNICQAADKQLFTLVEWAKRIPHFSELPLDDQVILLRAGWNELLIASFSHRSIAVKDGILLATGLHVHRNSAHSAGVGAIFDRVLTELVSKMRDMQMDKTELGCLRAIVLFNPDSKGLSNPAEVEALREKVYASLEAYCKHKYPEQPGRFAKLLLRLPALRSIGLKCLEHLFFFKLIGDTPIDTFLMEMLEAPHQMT
Sequence of Nuclear receptor subfamily 1 group I member 3 (Homo sapiens) (Q14994 whole entry, looked up): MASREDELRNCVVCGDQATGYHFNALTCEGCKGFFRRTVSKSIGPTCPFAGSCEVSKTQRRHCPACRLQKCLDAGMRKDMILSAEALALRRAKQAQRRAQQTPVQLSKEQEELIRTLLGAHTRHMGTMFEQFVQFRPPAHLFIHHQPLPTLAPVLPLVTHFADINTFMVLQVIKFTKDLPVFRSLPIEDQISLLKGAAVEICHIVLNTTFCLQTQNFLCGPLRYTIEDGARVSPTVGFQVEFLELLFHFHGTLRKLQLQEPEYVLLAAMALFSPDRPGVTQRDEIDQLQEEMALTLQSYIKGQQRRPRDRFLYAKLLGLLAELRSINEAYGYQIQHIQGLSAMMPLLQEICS
Sequence of Luciferin 4-monooxygenase (Photinus pyralis) (P08659 whole entry, looked up): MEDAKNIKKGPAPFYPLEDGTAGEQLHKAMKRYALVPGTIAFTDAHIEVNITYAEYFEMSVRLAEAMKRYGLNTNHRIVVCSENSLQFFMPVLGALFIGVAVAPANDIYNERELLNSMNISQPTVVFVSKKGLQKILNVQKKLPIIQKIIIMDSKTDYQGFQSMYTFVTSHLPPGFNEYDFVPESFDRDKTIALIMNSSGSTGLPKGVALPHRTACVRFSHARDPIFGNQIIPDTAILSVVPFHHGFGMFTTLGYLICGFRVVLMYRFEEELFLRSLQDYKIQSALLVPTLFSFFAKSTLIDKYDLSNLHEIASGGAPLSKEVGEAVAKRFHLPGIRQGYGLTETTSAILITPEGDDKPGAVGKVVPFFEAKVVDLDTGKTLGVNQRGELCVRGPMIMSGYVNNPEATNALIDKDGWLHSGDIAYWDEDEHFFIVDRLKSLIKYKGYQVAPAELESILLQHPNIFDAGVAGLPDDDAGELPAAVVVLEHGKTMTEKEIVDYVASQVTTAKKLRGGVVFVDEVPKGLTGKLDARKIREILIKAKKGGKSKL

Nc1ccc([N+](=O)[O-])cc1[N+](=O)[O-]
inactive: [1] | [2] | [3] | [4] | [5] | [6]

CC1Sc2c(C(=O)O)c(=O)c3cc(F)c(N4CCNCC4)cc3n21 (configuration not stated)
inactive: [1] | [2] | [7] | [8] | [9] | [3] | [10] | [6] | [11] | [12]

C=CCN1CC[C@]23c4c5ccc(O)c4O[C@H]2C(=O)CC[C@@]3(O)[C@H]1C5
inactive: [1] | [2] | [7] | [8] | [13] | [10] | [6] | [11]

CC1CC(CC2CCC(N)C(C)C2)CCC1N (configuration not stated)
inactive: [1] | [14] | [8] | [3] | [13] | [10] | [5]

ClCCCCBr
inactive: [1] | [2] | [7] | [8] | [9] | [3] | [13] | [10] | [4] | [5] | [6]

O=[N+]([O-])c1ccc(F)c([N+](=O)[O-])c1
active: [9] 34.7 µM | [10] 34.7 µM | [6] 55 µM | [11] 49 µM
inactive: [1] | [14] | [7] | [8] | [3] | [4] | [12]

CCOP(=O)(OCC)SCCSCC
inactive: [1] | [2] | [7] | [8] | [9] | [13] | [10] | [6] | [11] | [12]

c1cc2ccc3cccc4ccc(c1)c2c34
active: [2] 36.3 µM | [5] 36 µM
not listed: [1] | [9] | [12] | [20]
inactive: all other assays above

CCC(COC(=O)c1cc(OC)c(OC)c(OC)c1)(c1ccccc1)N(C)C (configuration not stated)
inactive: [1] | [2] | [13] | [10] | [4]

C=CC(=O)NCNC(=O)C=C
active: [1] 4.35 µM
not listed: [2] | [4] | [7] | [12] | [14] | [16]
inactive: all other assays above

CCCCc1c(C)nc(NCC)nc1OS(=O)(=O)N(C)C
inactive: [2] | [14] | [7] | [8] | [3] | [13] | [4]
active: [5] 21.7 µM | [11] 48.6 µM

OC(c1ccc(Cl)cc1)(c1ccc(Cl)cc1)c1cccnc1
active: [11] 61.1 µM
inactive: [2] | [14] | [7] | [8] | [3] | [13] | [10] | [4] | [12]
